The record followed here is PubChem BioAssay AID449762 (Southern Research Specialized Biocontainment Screening …, 2010).

Each structure is given as a SMILES string. The whole screen tested about 330,000 compounds, of which about 1,900 (0.58%) were called active. Inconclusive results (about 4%) are left out. Rule as the data show it: inconclusive = inhibition above about 70% without an active follow-up result; inactive = below that. Only a sample is shown. Potency and affinity values are given separately.

The nature of this assay: M. tuberculosis growth inhibition, HTS (AID 449762).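 Also: bacterial growth assessed after seven days of incubation.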 The settings on record: M. tuberculosis H37Rv growth inhibition, 7H9 media; at 25 µM; hits give high values.
As a reminder, the inhibition is the relative decrease from the control value, in per cent. As for `CC(C)Cn1c(NCCN(C)C)nc2c1c(=O)[nH]c(=O)n2C`, the inhibition was -4.76% (inactive).

Take `CCNc1nc2c(c(=O)[nH]c(=O)n2C)n1CC(C)C`: the inhibition is -9.92% (inactive).

For the compound `Cc1c(Cl)cccc1NC(=O)CSc1nnnn1C`, the inhibition is 1.96% (inactive).

For `COc1ccc(C(CCNCc2ccc(N(C)C)cc2)C(C)C)cc1` (stereo unspecified), the inhibition was 10.7% (inactive).

For the compound `CC(C)Oc1ccc(C(CCNCc2ccc(O)cc2)c2ccccc2)cc1` (stereo unspecified), the inhibition was 62.7% (inactive).

With `CSc1ccc(CCNC(=O)c2cc(C)nn2-c2ccccc2)cc1`, the inhibition is 3.36% (inactive).

Take `COc1ccc(NC(=O)CCNC(=O)c2ccccc2)cc1S(N)(=O)=O`: the inhibition is -4.86% (inactive).

For the compound `CCOC(=O)c1cc2c(ccc3ccccc32)oc1=O`, the inhibition was 52.8% (inactive).

As for `CCOC(=O)c1cc2ccc(OC)cc2oc1=O`, the inhibition was 14% (inactive).

For `CC(=O)c1ccc(COC(=O)c2cc3ccccc3oc2=O)cc1`, the inhibition was 13.6% (inactive).

On to `COC(=O)c1ccc(COC(=O)c2cc3ccccc3oc2=O)cc1`, for which the inhibition was 15.8% (inactive).

For `O=C(/C=C/c1ccccc1)N1c2ccccc2Sc2ccc(C(F)(F)F)cc21`, the inhibition was 25.3% (inactive).

On to `COc1cccc(-n2c(CN3CCN(c4ccccn4)CC3)nc3ccc([N+](=O)[O-])cc3c2=O)c1`, for which the inhibition is -0.01% (inactive).

As to `COc1ccc(NC(=O)CSc2nc3c(c(=O)n2-c2ccc(C)cc2)SCC3)c(OC)c1`, the inhibition was -1.52% (inactive).

Take `Cc1ccccc1C(=O)NCCCNC(=O)c1cnccn1`: the inhibition was 4.01% (inactive).

Take `COc1ccc(CCNC(=O)CNS(=O)(=O)c2cccs2)cc1OC`: the inhibition is -11.3% (inactive).

Take `CCOc1ccc(S(=O)(=O)NC(Cc2cnc[nH]2)C(=O)O)cc1` (stereo unspecified): the inhibition was -6.37% (inactive).

For `CC(=O)Nc1cccc(OCC(=O)Nc2ccc(F)cc2)c1`, the inhibition is -11.2% (inactive).

`C=CC(=O)Nc1cccc(Oc2ncnc3[nH]cc(-c4cnc5ccccc5c4)c23)c1`: the inhibition was 1.76% (inactive).

For the compound `Cc1ccc(NC(=O)COC(=O)Cn2cnc3ccccc32)c(C)c1`, the inhibition was 5.43% (inactive).

Consider `Cc1cccc(Cn2cc(/C=C/[N+](=O)[O-])c3ccccc32)c1`, for which the inhibition was -0.16% (inactive).

Turning to `O=[N+]([O-])/C=C/c1cn(Cc2ccc(Cl)cc2)c2ccccc12`, the inhibition is 3.28% (inactive).

For `COc1cc(CN(CC2CCCO2)C(=O)c2cccs2)cc(OC)c1OC` (stereo unspecified), the inhibition is 1.89% (inactive).

For the compound `CCOc1ccc(N2CC(C(=O)Nc3ccccn3)CC2=O)cc1` (stereo unspecified), the inhibition was 12.2% (inactive).

For `O=C(OCc1ccccc1Cl)C1CC(=O)N(Cc2ccco2)C1` (stereo unspecified), the inhibition was 5.47% (inactive).

`CC(C)Oc1ccc(N2CC(C(=O)Nc3ccccn3)CC2=O)cc1` (stereo unspecified): the inhibition was 10.3% (inactive).

As to `NC(=O)C1CC(=O)N(c2ccc(OCc3ccccc3Cl)cc2)C1` (stereo unspecified), the inhibition was 7.94% (inactive).

As for `O=C(O)C1CC(=O)N(c2ccc(OCc3ccccc3Cl)cc2)C1` (stereo unspecified), the inhibition is 35.8% (inactive).

As to `COc1ccc(COC(=O)C2CC(=O)N(Cc3ccc(C)cc3)C2)cc1` (stereo unspecified), the inhibition is 16.4% (inactive).

Consider `O=C(COC(=O)c1ccc(Cl)nc1)NNC(=O)c1ccc(Cl)cc1`, for which the inhibition was 5.61% (inactive).

Turning to `O=C(NCCC1=CCCCC1)c1cc(S(=O)(=O)N2CCOCC2)c(Cl)cc1Cl`, the inhibition was 2.93% (inactive).

On to `CCc1ccccc1N(CC(=O)NCC1CCCO1)C(=O)CCC(=O)Nc1cc(C)on1` (stereo unspecified), for which the inhibition is -3.22% (inactive).

Consider `COc1ccc(OC)c(S(=O)(=O)N2CCC(C(=O)Nc3cc(C)ccc3C)CC2)c1`, for which the inhibition was -10.6% (inactive).

As to `Cc1ccccc1C1C(C#N)=C2N=C(N)c3ccccc3N2C2=C1C(=O)CCC2` (stereo unspecified), the inhibition was 6.31% (inactive).

Consider `CCOC(=O)/C(=N\Nc1ccc(C(C)=O)cc1)c1csc(Nc2ccccc2)n1`, for which the inhibition was -1.99% (inactive).

Take `CCOC(=O)/C(=N\Nc1ccccc1)c1csc(Nc2ccc(C)cc2)n1`: the inhibition was 7.86% (inactive).

Consider `Cc1ccc(NC(=O)CN(C)C(=O)c2ccc3[nH]c4c(c3c2)CC(C)CC4)cc1` (stereo unspecified), for which the inhibition is -5.07% (inactive).

As for `O=C(c1ccccc1)c1ccc(COC(=O)c2cnccn2)cc1`, the inhibition is 18% (inactive).

As for `O=C(OCc1ccc(Cl)cc1)c1cnccn1`, the inhibition is 31.1% (inactive).

Take `COC(=O)CN(c1cccc(OC)c1)S(C)(=O)=O`: the inhibition is 1.45% (inactive).

With `CCOC(=O)c1sc2ncnc(NCc3ccco3)c2c1C`, the inhibition was 0.46% (inactive).

With `CN(C)C(CNc1ncnc2sccc12)c1cccs1` (stereo unspecified), the inhibition was -3.95% (inactive).

For `NC(=O)c1ccsc1NC(=O)COC(=O)Cc1c[nH]c2ccccc12`, the inhibition was 2.86% (inactive).

In the case of `COc1ccc(/C=C2/SC(=O)N(CCNC(=O)CC(NC(C)=O)c3ccccc3)C2=O)cc1` (stereo unspecified), the inhibition was -1.58% (inactive).

As for `Cc1ccc(CC(=O)Nc2ccc(Cl)cn2)cc1`, the inhibition is 3.62% (inactive).

With `Cc1ccc(NC(=O)Cc2ccc(Cl)cc2)nc1`, the inhibition is 11.2% (inactive).

On to `O=C(c1ccc(Cl)cc1)N1N=CCC1(O)c1ccc(Cl)cc1` (stereo unspecified), for which the inhibition is 2.13% (inactive).

`C[C@H](NC(=O)c1[nH]cnc1C(=O)Nc1ccon1)c1ccccc1`: the inhibition was -0.305% (inactive).

Regarding `O=C(OCC(=O)N1CCN(C(=O)c2ccco2)CC1)c1cc(-c2ccco2)nc2ccccc12`, the inhibition is 6.06% (inactive).

For the compound `O=C(OCC(=O)N1CCN(C(=O)c2ccco2)CC1)c1cc(-c2ccc(Cl)c(Cl)c2Cl)nc2ccccc12`, the inhibition is 4.98% (inactive).

`COc1ccc(CN(C)C(=O)C(Cc2ccccc2)NC(=O)c2ccccc2)c(OC)c1` (stereo unspecified): the inhibition is 0.87% (inactive).

Turning to `COc1cc(CN2CCC(n3nccc3NC(=O)CCCc3ccccc3)CC2)ccc1F`, the inhibition is -1.97% (inactive).

For the compound `CCC(C)(C)C1CCC(=NNC(=S)Nc2ccccc2)CC1` (stereo unspecified), the inhibition was 6.86% (inactive).

As for `CC1CCC/C(=N\NC(=O)Nc2ccccc2)C1` (stereo unspecified), the inhibition was -3.97% (inactive).

Take `CCN(CC(=O)NCc1ccc(Cl)cc1)C(=O)c1ccc(S(=O)(=O)N(C)C)cc1`: the inhibition is -8.9% (inactive).

As for `Cc1ccc(N=C2C(=S)N(c3ccc(C)cc3)C(=N)N2/N=C/c2ccc(Cl)cc2)cc1`, the inhibition was -4.74% (inactive).

In the case of `N=C1N(/N=C/c2ccccc2)C(=Nc2ccccc2)C(=S)N1c1ccccc1`, the inhibition was -15.3% (inactive).

Consider `CNC(=O)CSCc1cnn(-c2ccccc2)c1-n1cccc1`, for which the inhibition was -0.17% (inactive).

Consider `Nc1ccc(S(=O)(=O)N2CCCC2C(=O)O)cc1` (stereo unspecified), for which the inhibition is -7.07% (inactive).

Turning to `Nc1nonc1C(=O)NCCNCc1ccccc1OCc1ccccc1F`, the inhibition was 2.36% (inactive).

Consider `Nc1nonc1C(=O)NCCNCc1cc(Br)ccc1OCc1ccccc1F`, for which the inhibition was 14.5% (inactive).
